# From PubChem
# DT40 TDP1 CPT: growth inhibition of DT40 Tdp1-/-;hTDP1 cells with camptothecin (screen for TDP1 inhibitors); chicken DT40 Tdp1-/-;hTDP1 cells + 20 nM CPT, ATP luminescence, 48 h; Potency, µM (highest dose often 46.2 µM), for inactives: top-dose activity change, negative = growth inhibition, usual class: inhibitors; hit rate 12% among 420,000; note: potency is the fitted concentration of half-maximal effect; nearly all actives have a fitted effect of over 55% in size
#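 Chicken DT40 Tdp1-/- cells stably complemented with human TDP1 were seeded at 400 cells/well in medium containing 20 nM camptothecin, exposed to pin-transferred compounds, and grown at 37 °C for at least 48 hr. Viability was read as ATP luminescence.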
# 12-LOX inh: ALOX12 (human) lipoxygenase inhibition. P18054. purified 12hLO, xylenol orange hydroperoxide absorbance. Potency, µM (top dose mostly 108 µM), for the others: top-dose activity change, negative = inhibition, actives largely listed as inhibitors. hit rate 1.1% among 580,000. AID 1671190; note: potency is the fitted concentration of half-maximal effect
# Target sequence (P18054 whole entry, looked up): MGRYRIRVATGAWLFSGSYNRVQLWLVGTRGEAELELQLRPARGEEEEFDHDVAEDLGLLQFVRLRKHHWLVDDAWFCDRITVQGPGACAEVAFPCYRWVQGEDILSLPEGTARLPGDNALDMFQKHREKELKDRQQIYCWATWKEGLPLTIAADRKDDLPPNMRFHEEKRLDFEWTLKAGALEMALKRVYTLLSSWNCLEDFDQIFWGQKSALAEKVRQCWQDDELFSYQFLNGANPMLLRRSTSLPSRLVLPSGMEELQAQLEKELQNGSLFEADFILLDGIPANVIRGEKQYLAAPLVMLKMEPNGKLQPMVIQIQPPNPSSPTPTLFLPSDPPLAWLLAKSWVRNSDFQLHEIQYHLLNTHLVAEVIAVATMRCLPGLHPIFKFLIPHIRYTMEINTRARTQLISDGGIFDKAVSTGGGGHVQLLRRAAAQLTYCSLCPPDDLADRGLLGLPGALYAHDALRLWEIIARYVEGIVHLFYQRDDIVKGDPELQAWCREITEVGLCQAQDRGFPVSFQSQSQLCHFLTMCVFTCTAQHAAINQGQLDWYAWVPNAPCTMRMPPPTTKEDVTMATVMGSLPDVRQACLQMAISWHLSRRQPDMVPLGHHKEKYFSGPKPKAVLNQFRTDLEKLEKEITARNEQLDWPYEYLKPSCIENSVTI
#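 Hydroperoxide product was detected by ferrous iron/xylenol orange as the 573 to 405 nm absorbance ratio. Arachidonic acid at 40 uM (final) was turned over for 30 min at room temperature by 150 nM human 12hLO, pH 7.0 Hepes buffer, after 15 min compound preincubation.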
# IL-1B inflam inh: inhibitors of inflammasome signaling (IL-1 beta secretion); THP-1 LPS/ATP IL-1B secretion, AlphaLISA, 16 h; hits give low values; activity change, % at 57.5 µM; hit rate 4.7% among 360,000; AID 743279; in the data active = activity change below about -50%; inconclusive = mostly about -30% to -49%
#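 THP-1 cells pretreated 1 hr with compounds (up to 57.5 uM final), then stimulated with LPS (250 ng/mL final) plus ATP (1.25 mM final); secreted IL-1B measured by AlphaLISA after 16 hr, decreased signal indicating inhibition.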
# DT40 TDP1 no CPT: qHTS for Inhibitors of human tyrosyl-DNA phosphodiesterase 1 (TDP1): qHTS in cells in absence of CPT. Potency, µM (series often up to 46.2 µM), for the others: at the top dose activity change, negative = growth inhibition, actives largely listed as inhibitors. AID 686978, 2013. hit rate 15% among 420,000. DT40 Tdp1-/- hTDP1 cells, no CPT, ATP luminescence, 48 h; note: potency is the fitted concentration of half-maximal effect; nearly all actives have a fitted effect of over 55% in size
#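 Growth kinetics read by CellTiter-Glo luminescence after ≥48 hr at 37 °C. Cells: DT40 Tdp1-/- stably carrying human TDP1, 400 per well, compound exposure in the absence of CPT (DMSO vehicle).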
# HT1080-NT tox: kills 2HG-producing HT-1080-NT fibrosarcoma cells. hit rate 1.6% among 360,000. Potency, µM (series often up to 46.1 µM), for inactives: at the highest dose activity, negative = less viability, usual class: cytotoxic. AID 686970. HT-1080-NT fibrosarcoma viability, CellTiter-Glo ATP luminescence, 48 h;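 note: NT is the 2HG producing partner of a matched IDH1 knockdown line; potency is the fitted concentration of half-maximal effect; 0% = DMSO-treated cells and -100% = media-only wells without cells; nearly all actives have a fitted effect of over 55% in size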
#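 750 cells/well, RPMI + 5% FBS; 2 h settle, compound pin-transfer, 48 h at 37 degrees C. CellTiter-Glo 10 min RT, luminescence. Normalized to DMSO and media-only wells.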
# HT1080 IDH1KD tx: HT-1080 IDH1 knockdown cell toxicity (counter line). HT-1080 IDH1 knockdown viability, ATP luminescence, 48 h. Potency, µM (top dose mostly 46.1 µM), for inactives: at the top dose activity, negative = toxicity, most hits filed as cytotoxic. hit rate 2% among 360,000. AID 686971;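 note: potency is the fitted concentration of half-maximal effect; 0% = DMSO wells and -100% = cell-free medium wells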
#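 Cytotoxicity counter-line: IDH1KD HT-1080, 48 h, CellTiter-Glo. Curves classed by r2, magnitude and activity.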
# The depositor's hits bear a star; ? = inconclusive; . = no result shown; [ ] = dose if it differs, or a comment. The sample as a whole holds a higher share of hits than the screen did. Unless noted, calls come from the whole dose curve; as a rule, active = well fitted curve in the direction sought with a large enough effect; inconclusive = small, poorly fitted or top-dose-only effect, or another doubt; inactive = no such curve, though single readings can be large; an effect the other way counts as inactive or inconclusive. Unless noted, % is set by controls: 0 for no effect and ±100 for the full control effect.
SMILES,DT40 TDP1 CPT,12-LOX inh,IL-1B inflam inh,DT40 TDP1 no CPT,HT1080-NT tox,HT1080 IDH1KD tx
COc1ccc(C2C3=C(CC(C)(C)CC3=O)Oc3ncn(CC(C)C)c(=N)c32)cc1 (stereo not given),?,-4%,-60*,?,-5%,-12%
O=C(CNCc1ccccc1)Nc1ccc(Cl)cc1,-17%,-16%,1,?,8.2µM*,8.2µM*
COc1cc(NC(=O)C2=C(N3CCOCC3)/C(=C\c3ccc(N(C)C)cc3)CCC2)cc(OC)c1OC,7.3µM*,-27%,0,2.9µM*,?,29µM*
Cc1ccc(C)c(OCC(=O)Nc2ccccc2N2CCCC2)c1,?,-3%,-30,?,11%,-2%
Cc1ccc(OCCNS(=O)(=O)c2ccc(N3CCCC3=O)cc2)cc1C,6.5µM*,15%,13,6.5µM*,?,-2%
CCC(=O)n1nc(-c2cccnc2)nc1NCc1ccccc1,-6%,24%,4,-24%,-35%,4.6µM*
COc1ccc(/C=N/NC(=O)c2ccc(NC(=O)c3ccccc3Br)cc2)cc1,?,?,-56*,?,-13%,-21%
NSc1nc(N)c2nc(-c3ccccc3)c(-c3ccccc3)nc2n1,?,?,-51*,26µM*,-7%,-5%
COc1ccc(N(CC(=O)Nc2cc(Cl)ccc2C)S(=O)(=O)c2c(C)n[nH]c2C)cc1,4.1µM*,-25%,-10,5.2µM*,?,?
CCc1ccc(NC(=O)C[n+]2cc(-c3ccc(C)cc3)n3c2CCC3)cc1,2.3µM*,?,?,3.7µM*,?,-26%
O=C(NCCCN1CCOCC1)c1ccc(Sc2cccc(Cl)c2)c([N+](=O)[O-])c1,?,?,?,21µM*,-8%,-5%
COc1ccc(C(c2nnnn2C2CCCC2)N2CCc3ccccc3C2)cc1OC (stereo not given),?,?,?,?,6%,-6%[9.24 µM]
CC(=O)Nc1ccc(-c2ccnc3c2CC(C)(C(=O)Nc2cccc(C(F)(F)F)c2)O3)cc1 (stereo not given),15µM*,-14%,-62*,?,?,?
Cc1cc(C(=O)N/N=C/c2cc(Br)cc(Br)c2OC(=O)c2cccc(F)c2)n[nH]1,5.8µM*,-9%,78,5.8µM*,-5%,-18%
O=C(/C=C/c1cccs1)c1ccc(N2CCOCC2)cc1,?,-11%,-69*,?,1%,2%
Cc1c(C)n(Cc2ccccc2)c2ccc(C(=O)NCCc3ccccc3Cl)cc12,21µM*,0%,.,?,.,.
CC(OC(=O)c1ccc2c(c1)NC(=O)CS2)C(=O)Nc1cccc(C#N)c1 (stereo not given),.,4%,.,.,.,.
COCCn1c(=O)c(-c2ccc(F)cc2)nc2cnc(N3CCOCC3)nc21,-11%,0%,.,21%,.,.
CCOC(=O)[C@]12CCCCC/C=C\1N(Cc1ccc(OC)cc1)C(=O)[C@H]2CC(=O)N1CCC(c2ccccc2)CC1,.,4%,.,.,.,.
CCc1nn(Cc2cccc(F)c2)c(=O)c2cc3cc(C)ccc3n12,?,-14%,.,?,.,.
Cn1c(=O)oc2cc(S(=O)(=O)NCc3ccncc3)ccc21,8.2µM*,?,75,8.2µM*,-3%,-16%
CNc1c(NC(=O)c2cc(OC)cc(OC)c2)c(=O)oc2ccccc12,0%,-16%,.,-28%,.,.
COc1cccc(-c2csc(N3CCN(C(=S)Nc4cccc(C)c4)CC3)n2)c1,-29%,-30%,?,?,-22%,-14%
Cc1cnc2c(S(=O)(=O)N3CCCC3)cccc2c1,.,-26%,.,.,.,.
Cc1cccc(CSc2ncc(CO)n2C)c1,-11%,0%,-20,?,-7%,-1%
SMILES,DT40 TDP1 CPT,12-LOX inh,IL-1B inflam inh,DT40 TDP1 no CPT,HT1080-NT tox,HT1080 IDH1KD tx
C/C(=N/NC(=O)CN(c1ccccc1)S(=O)(=O)c1ccccc1)c1ccccc1O,18µM*,0%,49,9.2µM*,?,?
N#Cc1ccccc1CN1CCN(c2ncc(C(=O)NCc3ccco3)s2)C1=O,.,7%,.,.,.,.
CCc1ccc(C2=C(C)C(=NCC(=O)Nc3ccc(C)c(F)c3)NS2(=O)=O)cc1,.,-1%,.,.,.,.
S=c1[nH]nc(COc2ccccc2)n1/N=C/c1cccc(Br)c1,?,32µM*,34,-16%,-4%,0%
CCC(C)NCCOCCOc1ccc(Br)cc1 (stereo not given),?,-33%,?,23µM*,-17%,-1%
CCOC(=O)c1ccc(Oc2coc3cc(OCc4ccc(C)cc4)ccc3c2=O)cc1,.,-9%,.,.,.,.
CCN(CC(=O)Nc1ccccc1C(F)(F)F)C(=O)c1ccc(-n2nc(C)c(CCC(=O)OC)c2C)cc1,?,0%,21,21µM*,0%,1%
Cc1nn(-c2ccccc2)c(N2CCCC2)c1/C=N/NC(=S)Nc1ccc(F)cc1,5.8µM*,?,-12,8.2µM*,-3%,0%
CCCC(=O)C1=C(c2ccccc2)C(C#N)(C#N)C(C#N)=C1N,18µM*,?,-13,15µM*,-2%,-3%
CN(C)CCNC(=O)C1(C)Cc2c(-c3cccc(C(F)(F)F)c3)ccnc2O1 (stereo not given),-73%,-1%,0,6.5µM*,?,?
COc1ccc(CN(C(=O)c2ccc(Cl)cc2F)C2CC2)c(OC)c1,.,-2%,.,.,.,.
Cn1ccc2c(-c3cncc4ccccc34)cc3c(c21)C1CCC3C1 (stereo not given),?,-9%,11,18µM*,-18%,-28%
CCOCCn1c(=O)[nH]c2cc(C(=O)NCc3nnc(C)o3)ccc21,.,13%,.,.,.,.
COC(=O)Nc1cc(C(=O)OC)ccc1C,.,15%,.,.,.,.
C[C@@H]1CN([C@H](C)CO)C(=O)c2cc(NC(=O)Nc3ccc(F)cc3)ccc2O[C@H]1CN(C)C(=O)Nc1ccc(C(F)(F)F)cc1,16µM*,.,-72*,21µM*,-19%,?
Cc1ccc(C)c(CSc2nc3c(cnn3CCO)c(=O)[nH]2)c1,.,18%,.,.,.,.
O=C(Nc1cccc(C(F)(F)F)c1)c1cc2nc(-c3ccc4c(c3)OCO4)cc(C(F)(F)F)n2n1,-4%,-6%,.,-4%,.,.
Cc1cc(-n2ccnc(NCCc3ccc(S(N)(=O)=O)cc3)c2=O)ccc1Br,?,-24%,.,26µM*,.,.
CCCOc1ccc(OCCBr)cc1,.,-27%,.,.,.,.
CCCNC(=O)c1oc2ccc3c(c2c1C)C(O)CC(C)(C)O3 (stereo not given),-17%,6%,-11,6%,7%,7%
CN1CCN(NC(=O)CN2C(=O)/C(=C/c3ccccc3Cl)SC2=S)CC1,?,?,-6,?,-2%,1%
O=C(CCSCc1ccccc1Cl)NCCc1ccccc1,0%,-20%,.,-3%,.,.
